Sampled rows, rich in hits. Any-hit rate of the full collection: about 1.1%.
MOR-DOR ag-1 – agonists of human mu-delta opioid receptor heterodimerization. actives 0.3% (n = 340,000). cells, OPRM1-OPRD1 heterodimerization, luminescence. activation, % at 9.3 µM. P35372+P41143. AID 504326
Target sequence (P35372 whole entry, looked up): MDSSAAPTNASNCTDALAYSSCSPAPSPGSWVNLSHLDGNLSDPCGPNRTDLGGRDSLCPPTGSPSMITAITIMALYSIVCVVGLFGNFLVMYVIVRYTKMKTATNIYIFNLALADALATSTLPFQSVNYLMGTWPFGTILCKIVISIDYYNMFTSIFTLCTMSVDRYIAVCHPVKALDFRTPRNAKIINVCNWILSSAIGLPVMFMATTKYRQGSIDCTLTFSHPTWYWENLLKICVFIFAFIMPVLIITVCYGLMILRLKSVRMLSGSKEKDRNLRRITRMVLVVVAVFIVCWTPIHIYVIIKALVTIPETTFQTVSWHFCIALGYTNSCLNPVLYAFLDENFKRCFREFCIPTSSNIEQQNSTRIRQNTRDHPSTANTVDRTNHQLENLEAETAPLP
Target sequence (P41143 whole entry, looked up): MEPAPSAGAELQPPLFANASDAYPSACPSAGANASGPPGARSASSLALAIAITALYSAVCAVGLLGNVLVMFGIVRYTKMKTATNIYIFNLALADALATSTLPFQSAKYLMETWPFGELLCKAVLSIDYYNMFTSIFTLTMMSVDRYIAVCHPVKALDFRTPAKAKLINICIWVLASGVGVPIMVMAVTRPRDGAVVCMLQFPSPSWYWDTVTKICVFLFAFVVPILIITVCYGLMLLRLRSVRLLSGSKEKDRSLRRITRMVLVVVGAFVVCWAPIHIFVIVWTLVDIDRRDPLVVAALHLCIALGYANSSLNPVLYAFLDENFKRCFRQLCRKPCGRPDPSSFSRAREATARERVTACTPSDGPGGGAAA
HTR5A inv ag – inverse agonist of human HTR5A in OPRM1-OPRD1 counter-screen. P47898. actives 0.083% (n = 340,000). HTR5A cell line, luminescence, inverse agonism. inhibition, % at 9.3 µM. AID 504634; in the data active = inhibition mostly above about 23%, no sharp cut-off; inactive = mostly below about 18%
HTR5A ag – activates human HTR5A in OPRM1-OPRD1 agonist counter-screen; actives 0.61% (n = 340,000); activation, % at 9.3 µM; HTR5A agonist assay, luminescence, cell-based; P47898; AID 504692; in the data active = activation mostly above about 9.5%, no sharp cut-off; inactive = mostly below about 7.6%
Bfl-1 A1 inh – inhibitors of the anti-apoptotic protein A1, read as caspase activation | caspase activation, % (test concentration not listed) | MEF A1-2A-BIM cells, Caspase-Glo 3/7 luminescence, 3 h; percent of clofoctol response, vehicle zero | AID 2462 | actives 0.066% (n = 330,000);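 active = over half of replicate activation scores above 10%, or exactly half above 10 with the replicate mean above 10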
MOR-DOR inv ag-1 – inverse agonists of human mu-delta opioid receptor heterodimerization; cell-based MOR-DOR heterodimer luminescence, inverse agonism; inhibition, % at 9.3 µM; actives 0.21% (n = 340,000); AID 504357; in the data active = inhibition above about 22%, passing the limit was not always enough
MOR-DOR ag conf – OPRM1-OPRD1 heterodimer agonism, confirmation; activation, % at 9.3 µM; actives 45% (n = 830); AID 504904; cells, MOR-DOR heterodimerization, luminescence complementation; shares compounds with MOR-DOR ag-1
HTR5A ag counter – activates human HTR5A in OPRM1-OPRD1 agonist counter-screen. shares compounds with MOR-DOR ag-1. HTR5A agonist counterscreen, cell luminescence. activation, % at 9.3 µM. actives 8% (n = 830); in the data active = activation above about 17%
OPRM1-D1 inv cf – OPRM1-OPRD1 heterodimer inverse agonism, confirmation | shares compounds with MOR-DOR inv ag-1 | cells expressing OPRM1/OPRD1 heterodimer, luminescence | inhibition, % at 9.3 µM | AID 504900 | actives 20% (n = 580); in the data active = inhibition above about 32%
HTR5A inv count – counter-screen for OPRM1-OPRD1 inverse agonists: human HTR5A inverse agonism | shares compounds with MOR-DOR inv ag-1 | inhibition, % at 9.3 µM | HTR5A-expressing cells, luminescence | AID 504914 | 580 tested, under 10 active; call rule not given here
MOR-DOR inv ag-2 – inverse agonist of OPRM1-OPRD1 heterodimerization in HTR5A counter-screen; shares compounds with HTR5A inv ag; U2OS counter-screen cells, complementation luminescence; inhibition, % at 9.3 µM; 190 tested, under 10 active; call rule not given here
HTR5A inv confrm – HTR5A (human) inverse agonism, confirmation; inhibition, % at 9.3 µM; 190 tested, under 10 active; shares compounds with HTR5A inv ag; HTR5A-expressing cells, luminescence; call rule not given here
MOR-DOR ag-2 – opioid heterodimer agonism, HTR5A counter-screen | shares compounds with HTR5A ag | U2OS counter-screen cells, complementation luminescence, 3 h | activation, % at 9.3 µM | actives 13% (n = 800) | AID 504913
HTR5A ag confirm – HTR5A (human) agonism, confirmation. shares compounds with HTR5A ag. HTR5A agonist cell assay, luminescence. activation, % at 9.3 µM. actives 17% (n = 800); in the data active = activation above about 17%
Large screens that a line does not name were inactive (follow-up assays come after a bar, where shown). Rule as the data show it, unless noted: active = activation above about 18%; inactive = the rest.

N#CC(CCN1CCOCC1)(c1ccccc1)c1ccccc1	none
Cc1ccc(CN2C3CCCC2CC(NC(=O)Nc2cccc(F)c2)C3)cc1 (configuration not stated)	none
C[C@H]1CCCC(=O)CCC/C=C/c2cc(O)cc(O)c2C(=O)O1	none
CCC(=O)OC1(c2cccc(C)c2)CC(C)N(C)CC1C (configuration not stated)	MOR-DOR ag-1 64 | MOR-DOR ag conf 66 | HTR5A ag counter inactive
CCCN(CCC)C1CCc2ccc(O)cc2C1 (configuration not stated)	HTR5A ag 35 | MOR-DOR ag-2 31 | HTR5A ag confirm inactive
C[C@H]1CCC/C=C/[C@@H]2C[C@H](O)C[C@H]2[C@H](O)/C=C/C(=O)O1	MOR-DOR inv ag-1 33 | OPRM1-D1 inv cf inactive | HTR5A inv count inactive
ON1C2CCCCC2N(O)C1c1ccccc1 (configuration not stated)	MOR-DOR inv ag-1 45 | OPRM1-D1 inv cf inactive | HTR5A inv count inactive
CC1=C[C@@H]2c3cccc4[nH]cc(c34)C[C@H]2N(C)C1	HTR5A ag 26 | MOR-DOR ag-2 inactive | HTR5A ag confirm 34
CC1CC(OC(=O)c2ccccc2)(c2ccccc2)C(C)CN1C (configuration not stated)	none
N#CC1c2ccccc2-n2nncc2CN1S(=O)(=O)c1cc(Cl)cc(Cl)c1 (configuration not stated)	none (no result: Bfl-1 A1 inh)
COc1cccc(-n2c(O)c(C=NCCN3CCNCC3)c(=O)[nH]c2=S)c1	none
CCCCn1c(NS(=O)(=O)c2ccc(C)cc2)c(C(=O)OCC)c2nc3ccccc3nc21	none
Cc1ccc(S(=O)(=O)N(c2cc(Cl)c(O)c(Cl)c2)P(=O)(OC(C)C)OC(C)C)cc1	none
c1ccc(-c2ccc(-c3n(-c4ccccn4)c4ccccc4[n+]3-c3ccccn3)cc2)cc1	none (no result: Bfl-1 A1 inh)
CC1CCCN(CC(=O)c2ccc(Cl)c(Cl)c2)C1 (configuration not stated)	MOR-DOR inv ag-1 71 | OPRM1-D1 inv cf 66 | HTR5A inv count inactive
C[C@@H]1C(=O)O[C@H]2[C@H](O)[C@]34[C@@H]5OC(=O)[C@]3(OC3OC(=O)[C@H](O)C34[C@H](C(C)(C)C)[C@@H]5O)[C@@]12O (some centres not stated)	none (no result: Bfl-1 A1 inh)
Clc1cc(I)cc(Cl)c1NC1=NCCN1	HTR5A ag 43 | MOR-DOR ag-2 inactive | HTR5A ag confirm inactive
CCOc1ccc2nc(N=Nc3c(O)[nH]c(=S)[nH]c3=O)sc2c1	MOR-DOR inv ag-1 32 | OPRM1-D1 inv cf inactive | HTR5A inv count inactive
CC1CN(CC(=O)c2ccccc2Cl)CC(C)O1 (configuration not stated)	none
CCCCOCCCn1c(N)c(C(=O)OCCOC)c2nc3ccccc3nc21	MOR-DOR inv ag-1 33 | OPRM1-D1 inv cf inactive | HTR5A inv count inactive
Cc1cc(O)c2c(c1)C(=O)C13C(=C2O)C(=O)[C@H]2[C@@H](O)[C@@H]1[C@H]1[C@H](O)[C@@H]3C(=O)C3=C(O)c4c(O)cc(C)cc4C(=O)C312 (some centres not stated)	none
CN(C)c1ccc(/C=C/c2cc[n+](C)c3ccccc23)cc1	HTR5A inv ag 38 (no result: Bfl-1 A1 inh) | MOR-DOR inv ag-2 inactive | HTR5A inv confrm inactive
CCC(=O)OC1(Cc2ccc(CC)cc2)CC(C)N(C)CC1C (configuration not stated)	MOR-DOR ag-1 20 | MOR-DOR ag conf inactive | HTR5A ag counter inactive
Cc1cc(OCC(=O)N2CCC(C(=O)O)CC2)c2c3c(c(=O)oc2c1)CCC3	none
Cc1ccc(N/N=C/c2c(O)n(-c3ccccc3)c(=O)[nH]c2=O)cc1	MOR-DOR inv ag-1 32 | OPRM1-D1 inv cf inactive | HTR5A inv count inactive
CCCCn1c(NC(=O)c2ccco2)c(C(=O)OCC)c2nc3ccccc3nc21	MOR-DOR inv ag-1 45 | OPRM1-D1 inv cf inactive | HTR5A inv count inactive
Nc1cc(Cl)c2nonc2c1[N+](=O)[O-]	MOR-DOR inv ag-1 40 | OPRM1-D1 inv cf inactive | HTR5A inv count inactive
c1ccc(C2N3CCCN23)cc1 (configuration not stated)	none
CCOC(=O)C1CCCN(c2ccc([N+](=O)[O-])c3nonc23)C1 (configuration not stated)	none (no result: Bfl-1 A1 inh)
CCCN1CC[C@@H]2c3cc(O)ccc3CC[C@@H]21	none
COC(COC(N)=O)C1=C(N2CC2)C(=O)C(C)=C(N2CC2)C1=O (configuration not stated)	none (no result: Bfl-1 A1 inh)
CC1=C(N2CC2)C(=O)C(CO)=C(N2CC2)C1=O	MOR-DOR inv ag-1 42 (no result: Bfl-1 A1 inh) | OPRM1-D1 inv cf inactive | HTR5A inv count inactive
CC1CCN(CC(=O)c2ccccc2Cl)CC1	MOR-DOR inv ag-1 40 | OPRM1-D1 inv cf inactive | HTR5A inv count inactive
CCC(=O)C(CCN1CCOCC1)(c1ccccc1)c1ccccc1	MOR-DOR ag-1 271 | MOR-DOR ag conf 250 | HTR5A ag counter inactive
CCCN(CCC)C1CCc2cccc(O)c2C1 (configuration not stated)	HTR5A ag 46 | MOR-DOR ag-2 inactive | HTR5A ag confirm 56
CCCCC/C(=N/O)c1c(C)[nH]c2ccccc12	HTR5A ag 15 | MOR-DOR ag-2 inactive | HTR5A ag confirm inactive
Cc1c(C)c2ccc(OCC(=O)N3C[C@H]4C[C@@H](C3)c3cccc(=O)n3C4)cc2oc1=O	none
CC1CN(O)C2CCc3nonc3C12O (configuration not stated)	MOR-DOR inv ag-1 43 | OPRM1-D1 inv cf inactive | HTR5A inv count inactive

Source: PubChem
